# The list is not random: actives were taken first. Their share in the collection is about 6%.
# D1 PAM = Potentiators of Human D1 Dopamine Receptor: qHTS. D(1A) dopamine receptor (Homo sapiens), P21728. HEK293 TREx D1 cells, calcium flux, dopamine EC20 potentiation. potentiation, % at 10 µM. 0.036% of 360,000 active. AID 504651, 2011; in the data active means potentiation above about 30%; further: 0% is about no effect
# Target sequence (P21728 whole entry, looked up): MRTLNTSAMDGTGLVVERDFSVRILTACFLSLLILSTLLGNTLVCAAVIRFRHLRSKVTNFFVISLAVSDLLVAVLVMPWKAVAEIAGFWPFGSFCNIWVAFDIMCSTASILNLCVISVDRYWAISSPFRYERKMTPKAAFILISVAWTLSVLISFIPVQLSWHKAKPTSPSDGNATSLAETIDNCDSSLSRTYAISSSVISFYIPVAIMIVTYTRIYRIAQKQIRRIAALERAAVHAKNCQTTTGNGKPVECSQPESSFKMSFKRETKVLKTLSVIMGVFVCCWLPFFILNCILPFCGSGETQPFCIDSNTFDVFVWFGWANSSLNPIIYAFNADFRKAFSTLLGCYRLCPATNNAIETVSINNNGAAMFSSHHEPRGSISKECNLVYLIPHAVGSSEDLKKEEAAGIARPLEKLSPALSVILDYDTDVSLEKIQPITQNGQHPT
# D1 antag = Antagonist of Human D 1 Dopamine Receptor: qHTS | D(1A) dopamine receptor (Homo sapiens), P21728 | HEK293 TREx D1 cells, calcium flux, dopamine EC80; hits give low values | activity change, negative = inhibition, % at 10 µM | 3.2% of 360,000 active | AID 504652, 2011; in the data active means activity change below about -30%; further: on the % scale 0 is the no-effect control and ±100 the full control effect
#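 HEK293 T-REx cells expressing inducible, force-coupled D1 receptor; no-wash Ca dye, 30–90 min RT. Cmpd → 180 s read at 1 Hz → EC80 DA → 180 s read.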
# D3 ag = qHTS of D3 Dopamine Receptor Agonist: qHTS | D(3) dopamine receptor (Homo sapiens), P35462 | D3R DiscoveRx beta-arrestin cells, luminescence, 90 min | max activation, % | 0.58% of 410,000 active | AID 652048, 2013; in the data active means max activation above about 30%; further: 0% is about no effect
#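 Cells at 1500/well, incubated overnight, then treated with pinned compounds (dopamine as control) for 90 min at 37 degrees C. DiscoveRx reagent added for 30 - 60 minutes at room temperature; luminescence read.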
# D3 antag = qHTS of D3 Dopamine Receptor Antagonist: qHTS; D3R cells, DiscoveRx beta-arrestin luminescence, antagonist mode; hits give low values; max response, negative = inhibition, %; 2.5% of 360,000 active; AID 652054, 2013; in the data active means max response below about -50%; inconclusive means no clear call, values can overlap the other calls; further: on the % scale 0 is the no-effect control and ±100 the full control effect
#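 Cells expressing the human receptor were seeded at 1500 cells/well, incubated overnight at 37 degrees C in 5% CO2, then exposed to library compounds with dopamine controls for 90 minutes at 37 degrees C before luminescent detection.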
# D1 agonist = Allosteric Agonists of the Human D1 Dopamine Receptor: qHTS; HEK293 T-REx D1 cells, calcium flux, agonist mode; 1% of 360,000 active; AID 504660, 2011; activation, % at 2 µM; D(1A) dopamine receptor (Homo sapiens), P21728; in the data active means activation above about 30%; further: 0% is about no effect
#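 Agonism was scored from calcium flux recorded over 180 s (1 read/s) after pintool compound addition, following a 10-cycle baseline. Cells were inducible force-coupled HEK293 TREx D1, plated overnight at 30 C and loaded with no-wash calcium dye.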
# Starred values were filed as active, the others as inactive; ? = inconclusive; nt = no result given; ! = not active in a repeat.
SMILES,D1 PAM,D1 antag,D3 ag,D3 antag,D1 agonist
COc1ccccc1C(=O)NNC(=S)Nc1ccccc1,-3,-31*,2,?,5
O=S(=O)(NN=C1CCCCCC1)c1ccc(Cl)cc1,-3,18,-1,-4,2
CN1CCN(C2Cc3ccc(F)cc3Sc3cc(F)c(Cl)cc32)CC1 (centres undefined),nt,nt,-21,-105*,nt
O=C(O)c1cc2nc3c(c(C(F)(F)F)n2n1)CCCC3,-4,-24,1,5,2
CNC(=S)N(CCc1c(C)[nH]c2ccc(F)cc12)Cc1ccco1,-4,-29,-4,-7,4
CCOC(=O)c1cc2c(ccn2C)n1CC(=O)N1CCN(c2cccc(C(F)(F)F)c2)CC1,1,-38*,-2,?,3
Cc1cccc(-c2n[nH]c(=S)n2-c2ccccc2)c1[N+](=O)[O-],22,-3,3,-20,2
CC(c1nc2ccccc2[nH]1)n1c(=O)c(-c2ccco2)nc2ccccc21 (centres undefined),nt,nt,-7,5,nt
Cc1cc(NC(=O)c2coc(=O)c(Br)c2)ccc1C(C)C,-4,0,-9,-23,16
COc1ccc(C(=O)OCC(=O)N2CCCC2=O)c(OC)c1,-5,-3,2,-56*,1
N#CC1=C(N)Oc2c(oc(CO)cc2=O)C1c1ccccc1[N+](=O)[O-] (centres undefined),-7,-35*,21,-4,0
CC1(CO)CCCC1NCCNC1CCCC1(C)CO (centres undefined),nt,nt,6,0,nt
COc1cc(CSc2nnnn2-c2ccc(C)cc2)cc(OC)c1OC,0,-7,13,19,39*
N#Cc1c(NC(=O)CCN2C(=O)c3ccccc3C2=O)oc(-c2ccccc2)c1-c1ccccc1,0,11,-6,-85*,2
CCOC1CCCc2oc(-c3ccc(N(C)C)cc3)c(C(=O)OC)c21 (centres undefined),nt,nt,-2,6,nt
COc1cccc(N2C(=O)C(CC(=O)Nc3ccc(F)cc3)N(CCC3=CCCCC3)C2=O)c1 (centres undefined),-2,-10,-13,nt,9
Cn1cnnc1SCC(=O)Nc1ccc(Br)cc1F,-3,1,32*,6,1
CC1CCN(C(=O)CSc2ccc(-c3cccc([N+](=O)[O-])c3)nn2)CC1,0,-11,5,13,3
Cc1cccc(Cn2c(NCCO)nc3c2c(=O)n(C)c(=O)n3C)c1,-1,1,6,15,1
FC(F)C(F)(F)c1cc(-c2ccc(Cl)cc2)n[nH]1,1,-46*,7,2,86*
CS(=O)(=O)Nc1cc2occ(NC=O)c(=O)c2cc1Oc1ccccc1,nt,nt,0,nt,nt
CCN(Cc1ccccc1)S(=O)(=O)c1ccc(C(=O)N(CCCN(C)C)c2nc3c(F)cccc3s2)cc1,3,10,-2,-7,5
COc1cccc(CNC(=O)CCCSc2ccccc2)c1,-9,-18,14,0,1
CN1CCc2sc(NC(=O)Cc3ccccc3)c(C(=O)Nc3ccc(Cl)cc3)c2C1,-6,-53*,nt,nt,23
C=CCNC(=O)c1onc(CCl)c1C(=O)OC,0,-9,65*,5,1
SMILES,D1 PAM,D1 antag,D3 ag,D3 antag,D1 agonist
COC(=O)Cc1ccc(NC(=S)N2CCN(C)CC2)cc1,0,1,-5,-13,2
COc1cc(C)ccc1OCCCCOc1ccccc1C(C)=O,-6,-49*,6,12,18
COCCOC(=O)N1CCCCC1c1cc(C(=O)NCc2ccc(Cl)c(Cl)c2)no1 (centres undefined),nt,nt,1,8,nt
O=C(Nc1ccccc1C(=O)Nc1nnc(C(F)(F)F)s1)c1ccccc1,-5,-39*,27,2,26
COc1ccc2oc(C(=O)N3CCN(c4ncccn4)CC3)c(C)c2c1,3,4,13,8,7
CCOc1c(Cl)cc(C(=O)NCCN2CCCCC2)cc1Cl,-17,1,-52,-73*,6
Cc1ccc(NC(=O)/C=C/c2ccccc2)c(Br)c1,-2,-3,-20,nt,4
Cc1oc(-c2ccc(Cl)cc2)nc1CSCC(=O)NC1CCN(Cc2ccccc2)CC1,-8,-3,-30,-76*,12
CCOc1ccc(NS(=O)(=O)c2ccc3[nH]cc(C(=O)NCC4CCCO4)c(=O)c3c2)cc1 (centres undefined),-3,-12,-2,-55*,5
NC(CCc1ccccc1)c1csc(Nc2cnccn2)n1 (centres undefined),nt,nt,5,-14,nt
O=C(Nc1cccnc1)c1cc(-c2cccc(Br)c2)nc2ccccc12,0,-16,3,22,3
Cc1ccc(NS(=O)(=O)c2cc(C(=O)N3CCN(C)CC3)ccc2C)cc1,-4,-34*,4,7,-1
O=C(Cc1ccc(-c2ccccc2)cc1)NCCN1CCOCC1,7,-12,1,?,1
CCOC(=O)C1=C(O)c2ccccc2C(=O)/C1=C\c1ccc(CC)cc1,-6,-7,-39,-70*,12
CCc1nn(CCCC(=O)NC2CCCCC2C)c(=O)c2cc3occc3n12 (centres undefined),nt,nt,3,-20,nt
O=C(COc1ccc(Cl)cc1)OCC(=O)N1CCCCCC1,7,-34*,7,20,1
CN1CCN(c2nc(N3CCN(CCO)CC3)nc3ccccc23)CC1,-1,1,3,19,0
COc1ccc(CN2CC(=O)N(c3ccc(Cl)cc3)C2=S)cc1OC,-1,-5,17,15,4
Cc1cccc(NS(=O)(=O)c2ccc3oc(=O)c4ncn(C)c4c3c2)c1C,0,4,42*,nt,0
CCN(CC)c1nn2c(=O)c(C(=O)NCCc3cccc(C)c3)cnc2s1,-1,-3,-5,nt,-1
Cc1noc(C)c1NC(=O)N(C)C[C@@H]1OCc2ccccc2-c2c(n(C)c3ccccc23)C(=O)N([C@H](C)CO)C[C@H]1C,nt,nt,4,42,nt
Cc1ccc(C)c(S(=O)(=O)NCc2ccc(C(=O)N3CCN(C)CC3)cc2)c1,-4,-32*,4,4,4
c1ccc2c(c1)CC(N1CCCCC1)c1ccccc1S2 (centres undefined),nt,nt,-3,-1,nt
